Laboratory results published in PubChem BioAssay (NCATS).
Results filed as inconclusive are left out. Activity calls are given as the source filed them. Calls follow the shape of the dose curve; as a rule, active = well fitted inhibition curve with a large enough effect; inconclusive = small, poorly fitted or top-dose-only effect; inactive = flat fitted curve, though single readings scatter.

Tests used:
Assay in all cases: qHTS profiling for inhibitors of Plasmodium falciparum proliferation (AID 504749); also: nearly all actives have a fitted effect of over 60% in size
Details in all cases: P. falciparum in erythrocytes, SYBR Green DNA, 72 h; series mostly up to 28.7 µM
ATS189 = test system: ATS189
Outline: (§1)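 Readout was DNA-dye fluorescence from lysed cultures, ex 485/em 535 nm. Parasitized red cells had grown 72 h with compound; data scaled between 0.29 uM artemisinin and DMSO wells and corrected using vehicle-only plates.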

C2A = test system: C2A
Outline: as §1

CP185 = test system: CP185
Outline: as §1

CP191 = test system: CP191
Outline: as §1

CP192 = test system: CP192
Outline: as §1

CP201 = test system: CP201
Outline: as §1

CP211 = test system: CP211
Outline: as §1

CP217 = test system: CP217
Outline: as §1

CP237 = test system: CP237
Outline: as §1

CP238 = test system: CP238
Outline: as §1

CP247 = test system: CP247
Outline: as §1

CP250 = test system: CP250
Outline: as §1

CP252 = test system: CP252
Outline: as §1

CP256 = test system: CP256
Outline: as §1

CP262 = test system: CP262
Outline: as §1

ATS95 = test system: ATS95
Outline: as §1

CP203 = test system: CP203
Outline: as §1

CP194 = test system: CP194
Outline: as §1

CP215 = test system: CP215
Outline: as §1

CP260 = test system: CP260
Outline: as §1

Measured: Potency
Potency is read from the fitted curve at half-maximal effect.

CCN(CC)CCOC(=O)C(c1ccccc1)C1CCCCC1 (centres undefined)
not listed: ATS95 | CP203 | CP194 | CP215 | CP260
inactive: all other assays above

CNCCC=C1c2ccccc2CCc2ccccc21
active: ATS95 5.62 µM | CP203 7.57 µM

CCCCc1nc(Cl)c(CO)n1Cc1ccc(-c2ccccc2-c2nn[nH]n2)cc1
inactive: CP237 | CP262
active: ATS95 12.6 µM | CP211 6.75 µM | CP217 12.6 µM | CP252 10 µM

COC(=O)[C@H]1[C@H]2C[C@H]3c4[nH]c5ccccc5c4CCN3C[C@H]2CC[C@@H]1O
inactive: CP192 | CP194 | CP201 | CP203 | CP211 | CP215 | CP262

c1ccc(CNCCNCc2ccccc2)cc1
active: CP237 3.16 µM
inactive: CP191 | CP192 | CP201 | CP250 | CP262

CN(C)CCOc1ccccc1Cc1ccccc1
active: CP237 3.16 µM | CP238 7.94 µM | CP260 2.51 µM
inactive: CP192 | CP201

CCCCCCCCCCOCC(O)CN (centres undefined)
inactive: C2A | CP191 | CP201 | CP215 | CP238 | CP247 | CP250 | CP260 | CP262

Clc1ccc2c(c1)CCc1cccnc1C2=C1CCNCC1
inactive: C2A | CP185 | CP247 | CP250 | CP256

Cc1ccc(C(=O)C(C)CN2CCCCC2)cc1 (centres undefined)
not listed: ATS189 | CP191 | CP203 | CP260
inactive: all other assays above

CCCCCCCCCCCCCCNCCO
inactive: ATS95 | CP192 | CP194 | CP201 | CP203 | CP211 | CP217 | CP262
active: CP237 4.47 µM | CP247 10 µM | CP260 4.47 µM

CN(C(=O)CN(CCO)CC(=O)N(C)C(C)(C)Cc1ccccc1)C(C)(C)Cc1ccccc1
not listed: ATS189 | CP217 | CP237 | CP203 | CP194
inactive: all other assays above

O=c1c(-c2ccccc2)c1-c1ccccc1
active: ATS189 10 µM | CP250 11.2 µM | CP260 8.91 µM
inactive: CP262

C=C(CC)C(=O)c1ccc(OCC(=O)O)c(Cl)c1Cl
inactive: CP192 | CP201 | CP217
active: CP247 10 µM | CP250 12.6 µM | CP252 12.6 µM | CP256 4.47 µM | CP260 8.91 µM

CN=C(NC#N)Nc1ccc(C2=NNC(=O)CC2C)cc1 (centres undefined)
inactive: CP192 | CP194 | CP201 | CP203 | CP211 | CP215

COc1cc2c(cc1OC)C(=O)C(CC1CCN(Cc3ccccc3)CC1)C2 (centres undefined)
active: CP191 8.91 µM
not listed: ATS189 | C2A | CP185 | CP217 | CP238 | CP250 | CP203
inactive: all other assays above

CC(C)N=C(N)/N=C(\N)Nc1ccc(Cl)cc1
inactive: ATS95 | C2A | CP192 | CP238
active: CP191 1 µM | CP256 0.708 µM | CP262 2.28 µM

O=C1OCCN1/N=C/c1ccc([N+](=O)[O-])o1
inactive: C2A | CP192 | CP194 | CP262

CCN(CCCc1ccccc1)CCCc1ccccc1
active: ATS95 3.55 µM
not listed: ATS189 | CP185 | CP211 | CP237 | CP238 | CP203 | CP194 | CP215
inactive: all other assays above

CN(C)C(=S)SC(=S)N(C)C
inactive: CP262
active: CP192 7.57 µM | CP237 10 µM | CP250 11.2 µM | CP256 10 µM | CP260 10 µM

CC/C(=C(/CC)c1ccc(O)cc1)c1ccc(O)cc1
not listed: ATS189 | CP191 | CP256 | CP262 | CP203 | CP260
inactive: all other assays above

O=C(CCCN1CCC(O)(c2ccc(Br)cc2)CC1)c1ccc(F)cc1
inactive: CP201 | CP211 | CP256 | CP262
active: ATS95 3.16 µM | CP260 3.55 µM

Cc1cccc(C)c1NC(=O)CN1CCN(CCCC(c2ccc(F)cc2)c2ccc(F)cc2)CC1
not listed: ATS189 | CP217 | CP237 | CP262 | ATS95 | CP203 | CP194
inactive: all other assays above

Oc1c(I)cc(I)c2cccnc12
inactive: C2A

CCN(CC)CCNC(=O)COc1ccc(Cl)cc1
inactive: C2A | CP191 | CP192 | CP201 | CP203 | CP211 | CP215 | CP256 | CP262

NC(CS)C(=O)O (centres undefined)
inactive: CP185 | CP192 | CP201 | CP211 | CP262
active: ATS95 12.6 µM | CP191 10 µM | CP260 8.91 µM

O=C1OC(c2ccc(O)cc2)(c2ccc(O)cc2)c2ccccc21
not listed: ATS189 | CP192
inactive: all other assays above

OC(CCN1CCCCC1)(c1ccccc1)c1ccccc1
inactive: CP201 | CP211 | CP250
active: ATS95 8.91 µM | CP203 16.9 µM | CP237 4.47 µM

CCN(CC)CCOc1ccc(C(O)(Cc2ccc(Cl)cc2)c2ccc(C)cc2)cc1 (centres undefined)
active: ATS189 11.2 µM | CP215 13.5 µM | CP237 7.94 µM | CP247 10 µM | CP260 11.2 µM

CN(C)CC/C=C1\c2ccccc2Sc2ccc(Cl)cc21
inactive: CP192 | CP201 | CP250 | CP262
active: ATS95 11.2 µM | CP260 8.91 µM

O=C(N/N=C/c1ccccc1O)c1ccncc1
active: C2A 11.2 µM | CP217 8.91 µM | CP238 8.91 µM | CP247 8.91 µM | CP250 10 µM | CP252 8.91 µM | CP256 11.2 µM | CP260 5.01 µM

CCOC(=O)/C=C(C)/C=C/C=C(C)/C=C/c1c(C)cc(OC)c(C)c1C
inactive: CP192 | CP194 | CP201 | CP203 | CP211 | CP215 | CP237 | CP262

CCCOC(C(=O)OC1CCN(C)CC1)(c1ccccc1)c1ccccc1
inactive: CP192 | CP201 | CP203 | CP262

CN(C)CCCOc1nn(Cc2ccccc2)c2ccccc12
active: CP237 3.16 µM
not listed: ATS189 | CP247 | ATS95 | CP203
inactive: all other assays above

CO/N=C1\CN(c2nc3c(cc2F)c(=O)c(C(=O)O)cn3C2CC2)CC1CN (centres undefined)
inactive: CP262
active: CP191 8.91 µM | CP260 7.94 µM

C[C@@H]1CN(CCCn2c3ccccc3c3ccccc32)C[C@H](C)N1
active: C2A 11.2 µM | CP191 7.08 µM | CP237 11.2 µM | CP247 4.47 µM | CP260 11.2 µM
inactive: CP192

CC(C)=CCC1C(=O)N(c2ccccc2)N(c2ccccc2)C1=O
active: CP215 13.5 µM | CP237 11.2 µM
inactive: C2A | CP201 | CP238 | CP247
